The list is not random: actives were taken first. Their share in the collection is about 13%.
CHOP inh: inhibitors of CHOP promoter induction, primary screen, cell-based, unfolded protein response, luciferase reporter | CHO-K1 CHOP-promoter luciferase, tunicamycin-induced, 15-18 h | inhibition, % at 10 µM | 220,000 tested, 3.8% active | AID 2732, 2010;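 active = compounds that reduced the stress-induced luciferase reporter signal by more than about 70% of percent inhibition, limit read from the data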
L major viab: Leishmania major promastigote growth inhibition, primary screen; Leishmania major promastigotes, resazurin fluorescence viability; inhibition, % at 10 µM; 200,000 tested, 9% active; AID 1063, 2008; in the data active = inhibition above about 50%;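 also: promastigotes grown with compound for 44 hours at 28 °C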
RAM network inh: inhibitors of the yeast RAM network, primary screen, dse1pr::URA3 reporter, 5-FOA selection | S. cerevisiae dse1pr::URA3 reporter, 5-FOA growth OD615, 2 d; analog-sensitive cbk1-as2 kinase mutant strain | inhibition, % at 50 µM | 190,000 tested, 1.8% active | AID 868, 2007;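 active = inhibition above a set limit, 3 SD over mean compound inhibition, cut at about 8.4% in these data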;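 also: inhibition rescues growth on 5-FOA so higher OD means more RAM inhibition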
WT yeast gro inh: growth inhibition of WT strain, primary screen, mitochondrial fusion inhibitor project, WT and mutant strains, chemical genetic; mitochondrial fusion phenotypic screen; inhibition, % at 10 µM; 190,000 tested, 2.1% active; AID 1362, 2008; in the data active = inhibition above about 58%; tested in S. cerevisiae
Each line names hits and unclear results; the compound was inactive in the other large screens.

CCCN(CCC)C(=O)Cn1c(=O)c2sccc2n2c(=S)sc(-c3ccccc3)c12	none
CCCNS(=O)(=O)c1ccc(CCC(=O)NCCc2ccc(OC)c(OC)c2)cc1	none
CN(C(=O)c1cc2c(s1)-c1ccccc1S(=O)(=O)C2)c1ccccc1	none (no result: L major viab, RAM network inh, WT yeast gro inh)
Cc1cccc(Cn2ccc(NC(=O)c3ccc4c(c3)OCO4)n2)c1	L major viab 60
COc1ccc(NC(=O)CCN2CCN(S(=O)(=O)c3cc(Cl)ccc3Cl)CC2)cc1	L major viab 96
Oc1ccc2ccccc2c1N=Nc1ccccn1	L major viab 99.5
COc1cc(NC(=O)C2CCCO2)c(OC)cc1NC(=O)c1ccccc1 (configuration not stated)	L major viab 83
O=C(COC(=O)Cc1ccsc1)NC1CCCCCC1	none
COc1ccc(SC[C@H](CC(C)C)N2CCN(CCc3ccccc3)CCC2=O)cc1	none (no result: L major viab, RAM network inh, WT yeast gro inh)
COc1ccc(CNC(=O)C/C(C)=N/NC(=O)COc2ccc(C)cc2Br)cc1	none
CCSc1nc2cc(OC)c(OC)cc2c(=O)n1CCc1ccccc1	RAM network inh 8.6
O=C(Nc1ccc2oc(-c3ccc(Cl)c(Cl)c3)nc2c1)c1ncn[nH]1	none
CCCSc1cc(N2CCN(C)CC2)nc(-c2ccc(OC)cc2)n1	WT yeast gro inh 95
Cc1ccc(NC(=O)CSc2nn(-c3ccccc3)c(=S)s2)cc1S(=O)(=O)N(C)C	CHOP inh 76, L major viab 77
COc1cccc(CC(=O)N2CCN(c3ccccc3[N+](=O)[O-])CC2)c1	none
Cc1cccc(Sc2c([N+](=O)[O-])ncn2C)c1	L major viab 93
CCN1CCC(CNCc2cn(-c3ccc(OC)cc3)nc2-c2ccccc2Cl)C1 (configuration not stated)	L major viab 100.5
Cc1ccccc1N1C(=O)C2C3C=CC(C2C1=O)N(C)C3=O (configuration not stated)	none
C=CCOc1ccnc(-c2ccccc2)n1	none (no result: L major viab, RAM network inh, WT yeast gro inh)
Cn1c(-c2cc(Cl)ccc2O)nc2c1c(=O)[nH]c(=O)n2Cc1ccccc1	L major viab 54
COc1ccc(-c2nnc(Nc3nc4c(OC)cccc4s3)o2)cc1	L major viab 79
CCOc1cc(C=O)ccc1OCCSc1ccc(Cl)cc1	none
Oc1ccc(N=Nc2nc(-c3ccccc3)c(-c3ccccc3)[nH]2)cc1	CHOP inh 92, L major viab 96, RAM network inh 8.8, WT yeast gro inh 92
Cc1ccc(C(=O)NCCCn2ccnc2)cc1[N+](=O)[O-]	none
COC(=O)/C=c1/s/c(=C(/C#N)C(=O)N2CCCCC2)n(-c2ccccc2)c1=O	none
S=c1nc2ccccc2c2nc(-c3ccccc3)[nH]n12	WT yeast gro inh 71
CC(C)c1cccc(OCCCCN(C)C)c1	L major viab 86
O=c1c2c(nc3c(-c4cccc(Br)c4)c[nH]n13)CCCC2	L major viab 100
Cc1ccc(Cl)cc1NC(=O)COC(=O)C1CCCC1	none
CCc1ccc(-n2cc(-c3ccc([N+](=O)[O-])cc3)[nH]c2=S)cc1	none
COc1cccc2sc(NC(=O)c3ccc(S(=O)(=O)N4CCOCC4)cc3)nc12	L major viab 51
CNC(=S)N1CCn2cccc2C1c1ccc(F)cc1 (configuration not stated)	none
Cc1ccc(S(=O)(=O)N2CCOCC2)cc1C(=O)Nc1ccc(S(=O)(=O)Nc2nccs2)cc1	none
COc1ccc(CC(=O)OCC(=O)Nc2ccc3c(c2)OCO3)cc1	none
O=c1oc2ccccc2c2c1C(c1ccc(Cl)cc1)Nc1ccc3ccccc3c1-2 (configuration not stated)	L major viab 87
CN(C)S(=O)(=O)Oc1cccc(C(=O)Nc2cccc(Cl)c2)c1	none
C=CCOC(=O)C(C#N)c1nc2ccccc2nc1N1CCN(Cc2ccc3c(c2)OCO3)CC1 (configuration not stated)	L major viab 57.8
N/C(Cc1ccc([N+](=O)[O-])cc1)=N\OC(=O)C(c1ccccc1)c1ccccc1	CHOP inh 83
Cc1cc(N2CCN(C)CC2)nc2ccc(NC(=S)N3CCN(c4cccc(Cl)c4)CC3)cc12	none
CC(Sc1nc(C(C)(C)C)cc(-c2ccccc2)c1C#N)C(=O)Nc1ccccc1 (configuration not stated)	RAM network inh 9.2
COc1ccccc1NS(=O)(=O)c1cccc(C(=O)N/N=C/c2ccc(C)o2)c1	none
CCn1ncc(CN2CCN(Cc3cccc(OC)c3)C(CCO)C2)c1C (configuration not stated)	none
O=C(Nc1nc(-c2ccccc2)cs1)Nc1ccc(F)cc1F	CHOP inh 89
COc1ccc(CN(CCC(c2ccccc2)c2ccc(OC(C)C)cc2)C(=O)CCl)cc1OC (configuration not stated)	CHOP inh 110, L major viab 100
O=C(c1ccc2c(c1)N(Cc1cccc(Cl)c1)C(=O)c1ccccc1S2(=O)=O)N1CCN(c2ccccn2)CC1	L major viab 97.5
Nc1nnc(SCC(=O)OCC(=O)c2ccccc2Br)s1	none
COc1ccc(N2C(=S)N=C(Nc3ccccc3)C23CCCCC3)cc1	CHOP inh 101
O=C(CCCc1ccccc1)Nc1ccc(S(=O)(=O)N2CCOCC2)cc1	none (no result: L major viab, RAM network inh, WT yeast gro inh)
COc1ccc2c(=O)c3c(=O)n(Cc4ccco4)c(-c4ccc(C)cc4)nc3oc2c1	L major viab 59
O=C(OCC(=O)N1CCc2ccccc21)c1cccc(S(=O)(=O)N2CCCc3ccccc32)c1	L major viab 98
CCOc1ccc(NC(=O)CNc2ccc(C)cc2Cl)cc1	CHOP inh 91
O=c1c([N+](=O)[O-])c(N2CCCC2)c2ccccc2n1-c1ccccc1	none
O=C(CSCCOc1ccccc1)NCc1ccncc1	none (no result: L major viab, RAM network inh, WT yeast gro inh)
O=C(NNC(=O)c1ccc([N+](=O)[O-])o1)c1ccccc1	L major viab 98
Cc1ccc(C(=O)CN(C(=O)c2ccc(Cl)cc2)N2C(=O)CCC2=O)cc1	L major viab 89
CC(C)(C)C(=O)NNC(=O)c1cc2sccc2s1	none (no result: L major viab, RAM network inh, WT yeast gro inh)
CCO[C@H]1OC(C(N)=O)=C[C@@H](C)[C@@H]1CCCO	none
CCCN(CCC)C(=O)Cn1c(=O)c2ccccc2n2c(=S)sc(-c3ccccc3C)c12	L major viab 98
Cc1ccc(CSc2ncnc3ccccc23)cc1	none
Cc1cc(-c2ccccc2)nc(SCC(=O)c2cccc([N+](=O)[O-])c2)n1	RAM network inh 11
O=C(Nc1ccc2oc(-c3cccc(F)c3)nc2c1)c1ccccc1F	CHOP inh 73
O=C(NCCNc1ccc([N+](=O)[O-])cc1C(F)(F)F)c1ccc(F)cc1	L major viab 56
Cc1c([N+](=O)[O-])c([N+](=O)[O-])nn1CC(=O)N1CCOCC1	none
COc1ccc(C(=O)NC(=S)Nc2ccccc2N2CCCCC2)cc1[N+](=O)[O-]	L major viab 98.6

High-throughput results (PubChem BioAssay)
